The values below come from PubChem BioAssay (NCATS).

Unmarked numbers belong to inactive results. The source made the active and inactive calls. The rule behind the calls is not given here.
Potency is the fitted concentration of half-maximal effect.

The test system of the test is HIV-1 nucleocapsid protein NCp7 (binding to TG oligonucleotide). Kind of test: HIV Nucleocapsid (AID 346).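 Note: potency is for inhibitors that block NC binding and lower polarization.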 As to conditions: HIV-1 NC / fluorescein-TGTGTGTG probe, fluorescence polarization. In a few lines:
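NCp7 100 nM + fluorescein TG4xF 10 nM; Hepes pH 7.5/250mM NaCl/1uM ZnCl2/0.004% PEG 20000; 1 hr RT; FP, 45 s exposure; oligo-only wells as negative control.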
A general note: Fluorescence polarisation rises when a labelled molecule tumbles more slowly, as on binding a larger partner.
Consider `COc1ccc(C(=O)N2CCC3(CC2)CN(c2ccncc2)C3)cc1`, for which the Potency is above 20 µM.

For `COC(=O)N1CCC[C@@]2(CCN(C(=O)Nc3ccc(OC)cc3)C2)C1`, the Potency is above 20 µM.

For the compound `COCCn1c(=O)c(-c2cccs2)nc2cnc(N3CCOCC3)nc21`, the Potency was above 20 µM.

As to `CN(C)c1ccnc(-c2ccccc2C(F)(F)F)n1`, the Potency was above 20 µM.

Regarding `COCCn1c(=O)c(-c2cc(F)cc(F)c2)nc2cnc(Nc3cccc(OC)c3)nc21`, the Potency is 3.99 µM (active).

As for `Cn1cccc1C(=O)N1CCC2(CCCN(c3ccncc3)C2)CC1`, the Potency was above 20 µM.

Turning to `COc1ncc2nc(-c3cccs3)c(=O)n(Cc3cccs3)c2n1`, the Potency is above 20 µM.

On to `COc1ncc2nc(-c3ccccc3)c(=O)n(CCc3ccccc3)c2n1`, for which the Potency was above 20 µM.

In the case of `Cc1ccccc1-c1cc(N2CCNCC2)ncn1`, the Potency was above 20 µM.

As for `COCCn1c(=O)c(-c2ccc(F)cc2)nc2cnc(OCc3ccccc3)nc21`, the Potency was above 20 µM.

Take `COCCNc1ncncc1-c1ccccc1OC`: the Potency is above 20 µM.

As to `Cc1nc2cnc(N3CCNCC3)nc2n(C2CC2)c1=O`, the Potency was above 20 µM.

In the case of `Cc1noc(C)c1-c1nc(NCc2cccs2)c2ccccc2n1`, the Potency was above 20 µM.

For the compound `CN(C)Cc1ccccc1-c1cc(Nc2ccccc2)ncn1`, the Potency was above 20 µM.

For `O=C(c1cccc(F)c1)N1CCC2(CC1)CN(c1ccc(-c3ccccc3)cc1)C2`, the Potency was above 20 µM.

In the case of `Cc1noc(C)c1-c1nccc(NC2CC2)n1`, the Potency was above 20 µM.

`COc1ccccc1-c1cc(-n2ccnc2)ncn1`: the Potency was above 20 µM.

On to `Cc1cnc(CNc2ncnc3ccc(-c4c(C)noc4C)cc23)cn1`, for which the Potency was above 20 µM.

As to `COc1ccc(Oc2ncc3nc(C)c(=O)n(-c4ccc(OC)cc4)c3n2)cc1`, the Potency is above 20 µM.

For `c1ccc(-c2ccc(N3CCCC4(CCNCC4)C3)cc2)cc1`, the Potency was above 20 µM.

Regarding `O=S(=O)(c1ccccc1)N1CCC[C@@]2(CCN(c3ccncc3)C2)C1`, the Potency was above 20 µM.

On to `CN1CCN(c2cc(-c3ccoc3)ncn2)CC1`, for which the Potency was above 20 µM.

Take `COc1ncc2nc(-c3ccc(F)cc3)c(=O)n(C[C@H]3CCCO3)c2n1`: the Potency is above 20 µM.

On to `O=C(c1cc(C(F)(F)F)cc(C(F)(F)F)c1)N1CCC2(CC1)CN(c1ccccn1)C2`, for which the Potency is above 20 µM.
